In the library only some 9.3% were active in any assay of this set; here they are far more common.
ELG1 genotoxic: induces genotoxicity in HEK293T cells with luciferase-tagged ELG1. HEK293T ELG1-luciferase reporter, luminescence, 16 h. Potency, µM (titrated, usually from 46 µM), for inactives: top-dose activity change, positive = activation, most hits filed as activators. hit rate 1.3% among 330,000; also: % of control where 0% means no effect; nearly all actives have a fitted effect of over 60% in size
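16 hr compound incubation (37 °C, 5% CO2) of HEK293T cells carrying luciferase-tagged ELG1; luciferase then measured by ONE-Glo luminescence after 30 min at RT.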
FLuc modulator: counter-screen for miR-21 project: firefly luciferase inhibitors or activators. P08659. purified FLuc, Km substrates, luminescence inhibition. Potency, µM (highest dose often 57.5 µM), for inactives: at the highest dose activity change, negative = inhibition, usual class: inhibitors. hit rate 6.9% among 360,000. AID 588342;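 also: plate controls were vehicle for no effect and reference inhibitor for full effect; nearly all actives have a fitted effect of over 55% in size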
Target sequence (P08659 whole entry, looked up): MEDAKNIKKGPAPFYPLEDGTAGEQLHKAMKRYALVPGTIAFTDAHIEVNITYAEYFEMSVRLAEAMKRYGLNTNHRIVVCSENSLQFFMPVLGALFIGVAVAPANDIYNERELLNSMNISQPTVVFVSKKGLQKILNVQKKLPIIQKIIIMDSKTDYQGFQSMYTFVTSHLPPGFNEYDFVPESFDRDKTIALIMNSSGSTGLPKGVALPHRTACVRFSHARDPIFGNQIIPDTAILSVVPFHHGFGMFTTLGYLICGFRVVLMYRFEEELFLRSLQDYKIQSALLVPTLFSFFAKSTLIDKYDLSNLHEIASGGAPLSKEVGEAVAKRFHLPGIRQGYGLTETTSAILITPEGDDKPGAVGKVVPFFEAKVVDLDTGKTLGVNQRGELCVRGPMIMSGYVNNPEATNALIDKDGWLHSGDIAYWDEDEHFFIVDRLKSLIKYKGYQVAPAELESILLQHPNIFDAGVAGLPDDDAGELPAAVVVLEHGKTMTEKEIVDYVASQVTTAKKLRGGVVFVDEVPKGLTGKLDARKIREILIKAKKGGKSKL
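Purified P. pyralis luciferase, 10 nM final, with Km-level 10 uM D-luciferin and 10 uM ATP in 50 mM Tris acetate pH 7.5, 10 mM Mg acetate, 0.01% Tween-20, 0.05% BSA; 6-point qHTS titration about 60 µM downward; luminescence read.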
SMN2 splice enh: SMN2 splice variant enhancement; HEK293 SMN2-luciferase splicing reporter, luminescence, 30-36 h; hit rate 2.8% among 210,000; AID 1458; Potency, µM (doses to about 46.1 µM), inactives show at the highest dose activity change, positive = activation, usual class: activators; also: % of control where 0% means no effect; nearly all actives have a fitted effect of over 55% in size
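qHTS luciferase splicing reporter: luminescence rises when SMN2 exon 7 is included in transfected HEK293 cells. Compound exposure lasted 30-36 h at 37C, with 4.5 mM final sodium butyrate as control, followed by a ONE-Glo read.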
NPC1 prom act: activates the NPC1 promoter; Huh7 NPC1 promoter luciferase reporter, 24 h; Potency, µM (highest dose often 9.22 µM), without a hit: top-dose activation, most hits filed as activators; hit rate 2.4% among 320,000; AID 485313; also: % of control where 0% means no effect; nearly all actives have a fitted effect of over 60% in size
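Cells: Huh7 expressing luciferase under the NPC1 promoter, 1500/well. Seeded 2 h, compound added, incubated 24 h at 37 °C. Luciferase reagent, 10 min ambient, then luminescence.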
Rab9 prom act: activators of Rab9 promoter | Huh7 Rab9 promoter-luciferase reporter, luminescence, 24 h | Potency, µM (series often up to 9.22 µM), for the others: top-dose activation, negative = inhibition, usual class: activators | hit rate 2.8% among 320,000; also: % of control where 0% means no effect; nearly all actives have a fitted effect of over 60% in size
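Huh7 cells stably carrying a Rab9 promoter-luciferase reporter, 1500 cells per well in OP-MEM I with 10% FBS, treated with compound 24 hours at 37C. Luciferase activity read by luminescence after 10 minutes with Amplite reagent.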
ELG1 repair inh: ELG1-dependent DNA repair inhibition; Potency, µM (top dose mostly 46.1 µM), without a hit: at the highest dose activity change, negative = inhibition, hits mostly inhibitors; hit rate 2.3% among 330,000; HEK293T ELG1-luciferase reporter, luminescence, 16 h; DNA damage induced by 5-fluorouridine; also: % is scaled to controls: 0 for no effect and ±100 for the full control effect; nearly all actives have a fitted effect of over 55% in size
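Step one: seed 2,000 cells per well. Step two: pin-transfer compound or DMSO alongside 5-fluorouridine. Step three: incubate 16 hr, 37 °C, 5% CO2. Step four: add ONE-Glo, wait 30 min, read luminescence.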
Numbers without * were called inactive; ? = inconclusive; . = no result given; [ ] = another dose, or the depositor's remark. Calls follow the shape of the dose curve; as a rule, active = well fitted curve in the direction sought with a large enough effect; inconclusive = small, poorly fitted or top-dose-only effect, or another doubt; inactive = no such curve, though single readings can be large; an effect the other way counts as inactive or inconclusive. Potency is read from the fitted curve at half-maximal effect.

SMILES | ELG1 genotoxic | FLuc modulator | SMN2 splice enh | NPC1 prom act | Rab9 prom act | ELG1 repair inh
CC(=O)CSc1ncnc2c1cnn2-c1ccccc1 | ? | 7.6µM* | 11µM* | 1.3µM* | 1.1µM* | ?
CCOC(=O)c1ccc(NC(=O)Nc2cccc(OCc3cc(=O)n4ccc(C)cc4n3)c2)cc1 | . | -9% | . | . | . | .
CCOC(=O)C1(Cc2cccc(OC)c2)CCCN(C(=O)CCN2CCCO2)C1 (configuration not stated) | 23µM* | 15µM* | . | 3.5µM* | 3.2µM* | ?
COc1cc(NC(=O)c2cc3cc4cc(OC)ccc4nc3o2)cc(OC)c1 | . | 3% | . | . | . | .
CC(=O)Nc1cccc(-c2csc(NCc3ccco3)n2)c1 | ? | 17µM* | ? | 8% | 1% | 6%
O=C(O)c1ccc(N/N=C/c2ccc(-c3ccc(Cl)cc3Cl)o2)cc1 | ? | 0.95µM* | . | ? | 21% | ?
O=C1/C(=C/c2ccc(O)c(O)c2)SC(=S)N1Nc1ccccc1 | -8% | 19µM* | . | -21% | -7% | -5%
CCN(CC)S(=O)(=O)c1cccc(NC(=O)c2cc3ccccc3o2)c1 | -4% | 12µM* | -19% | 0% | 9% | ?
COc1ccc(Cl)cc1C(=O)O/N=C(\N)c1ccc(Cl)cc1 | 11% | 17µM* | 10% | 1% | -3% | ?
c1ccc(CNc2nc(-c3cccs3)nc3ccccc23)cc1 | 9% | -7% | 7% | -2% | -3% | 8%
CCC(Sc1nnnn1C)C(=O)Nc1ccc(C(C)=O)cc1 (configuration not stated) | 18µM* | ? | ? | 23% | ? | 0%
NS(=O)(=O)c1ccc(NC(=S)NCc2ccccc2)cc1 | 1% | -4% | -4% | 0% | 1% | ?
O=C(NCCN1CCOCC1)c1ccccc1Cl | 0% | 1% | . | -2% | 2% | 13%
CC(=O)Nc1ccc(NC(=O)C(F)(F)F)cc1 | -3% | -3% | 7% | -2% | 1% | 9%
CCn1c(SCC(=O)Nc2nccs2)nnc1-c1cc2cccc(OC)c2o1 | 2% | 1% | 3% | -1% | -9% | -2%
CCOc1ccc(C(=O)Nc2ccc3c(c2)OCCO3)cc1[N+](=O)[O-] | -13% | ? | -28% | 0% | 21% | 6%
Cc1ccc2nc(-c3cccc(S(=O)(=O)N4CC(C)OC(C)C4)c3)cn2c1 (configuration not stated) | ? | 13µM* | . | 1% | -2% | -3%
Nc1cc(C(=O)OCC(=O)NCc2ccc(F)cc2)ccc1Cl | 1% | 1% | 18% | 0% | -3% | 17%
O=C(Cn1cnc2c(nnn2-c2ccccc2)c1=O)N1CCCc2ccccc21 | -2% | 1% | -11% | -1% | -6% | ?
CCOC(=O)c1cnc2nc(NCc3ccc(OCc4ccccc4)cc3)[nH]n2c1=O | -3% | 11µM* | 19% | 2% | 2% | 6%
Cc1nc(-c2coc3cc(OCC(=O)O)ccc3c2=O)cs1 | -9% | 1.9µM* | -6% | -5% | -10% | 12%
CCN(CC)S(=O)(=O)c1cccc(NC(=O)COc2ccc(Cl)cc2Br)c1 | -1% | 21µM* | -37% | 0% | -3% | ?
CC(=O)c1cnc2cc(-c3ccc(C)cc3)nn2c1C | 7.3µM* | 3.4µM* | 11µM* | ? | 3.5µM* | ?
Nc1ccc(OCCc2ccccc2)cc1 | 17% | -12% | . | ? | ? | ?
CC(C)OC(=O)Cc1nc2sc(-c3ccccc3)cc2c(=O)[nH]1 | ? | 17µM* | . | ? | 4.5µM* | ?
SMILES | ELG1 genotoxic | FLuc modulator | SMN2 splice enh | NPC1 prom act | Rab9 prom act | ELG1 repair inh
CC(=O)Nc1ccc2ccccc2c1 | ? | ? | 7% | 21% | 15% | ?
O=C(COC(=O)c1ccc([N+](=O)[O-])o1)Nc1ncc(Cl)cc1Cl | -1% | . | . | . | . | ?
O=C(NC(=S)NNC(=O)c1ccccc1O)c1ccccc1 | 7% | 24µM* | . | -2% | 10% | -25%
Cc1nn(-c2ccccc2)c(OC(=O)C(C)C)c1Sc1ccc(Cl)cc1 | . | 13µM* | 1% | . | . | .
CC(=O)Nc1nc(C2COc3ccccc3O2)cs1 (configuration not stated) | 0.65µM* | 4.8µM* | 4µM* | 1.3µM* | 0.56µM* | ?
O=C(CNS(=O)(=O)c1cccc(Cl)c1)Nc1ccc(-c2nc3ccccc3s2)cc1 | 8.2µM* | 15µM* | 4.5µM* | ? | 1.6µM* | ?
COc1ccc(-c2cc(C(=O)N(C)CC(=O)Nc3cccc(F)c3)c3ccccc3n2)cc1 | -12% | 19µM* | . | -1% | -4% | ?
C/C(=N\Nc1ccccn1)c1cccs1 | ? | 6.7µM* | 32µM* | 3.5µM* | 3.2µM* | ?
COc1ccccc1CNC(=O)C(=O)c1cn(CC(=O)N2CCCC2)c2ccccc12 | 3% | ? | . | 17% | 6% | 12%
Cc1ccccc1CN1CCC(n2nccc2NC(=O)c2cccnc2)CC1 | -5% | 0% | . | 1% | -3% | -2%
O=C(OCC(=O)N1CCN(C(=O)c2ccco2)CC1)c1ccccc1C(=O)c1ccccc1 | -2% | 0% | -8% | -2% | -4% | -6%
Cc1ccc(SCc2nc(N)nc(Nc3ccccc3C)n2)cc1C | 1% | -16% | 2% | 0% | 1% | 14%
COc1ccc(NC(C)=O)cc1NC(C)c1nc2sc(C)c(C)c2c(=O)[nH]1 (configuration not stated) | -1% | -9% | 18% | 0% | 1% | 21µM*
Cc1ccc(C(=O)Nc2nnc(-c3ccncc3)o2)cc1 | 10% | ? | -59% | 21% | ? | 19%
O=C(Nc1ccc2c(c1)OCCO2)c1cc(-n2cnnc2)ccc1Cl | 3% | -14% | 15% | 1% | -2% | -1%
O=C(CCN1C(=O)/C(=C/c2ccco2)SC1=S)Nc1ccc(O)cc1C(=O)O | 0% | ? | . | -1% | -2% | -1%
CCCC[C@@H](CNC)NC[C@H](NCCCCC1CCCCC1)C(C)C | -15% | 0% | . | -6% | 0% | -13%
COc1ccc(NC(=O)c2sc3ncn(CC(=O)N4CCN(c5ccccn5)CC4)c(=O)c3c2C)c(OC)c1 | 7% | -1% | . | 2% | -1% | ?
FC(F)(F)c1ccccc1CNCc1ccc2c(c1)OCO2 | 1% | 2% | . | -2% | -3% | -1%

High-throughput results: PubChem BioAssay, National Center for Advancing Translational Sciences (NCATS)
